KB-V1 MDR tox: kills drug-selected multidrug resistant KB-V1 cells | KB-V1 MDR cells viability, CellTiter-Glo, 72 h | 3.4% of 400,000 active | Potency, µM (doses to about 46.1 µM), hits mostly cytotoxic; note: nearly all actives have a fitted effect of over 60% in size
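Readout: CellTiter-Glo luminescence, 10 min after addition. Cells: KB-V1 MDR subline, 72 h at 37 degrees C with compound. Analysis: corrected, normalized data fitted to concentration-effect curves.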
HT1080-NT tox: kills 2HG-producing HT-1080-NT fibrosarcoma cells. AID 686970. 1.6% of 360,000 active. Potency, µM (highest dose often 46.1 µM), without a hit: at the top dose activity, negative = less viability, hits mostly cytotoxic. HT-1080-NT fibrosarcoma viability, CellTiter-Glo ATP luminescence, 48 h;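 note: NT is the 2HG producing partner of a matched IDH1 knockdown line; 0% = DMSO-treated cells and -100% = media-only wells without cells; nearly all actives have a fitted effect of over 55% in size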
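750 cells/well, RPMI + 5% FBS; 2 h settle, compound pin-transfer, 48 h at 37 degrees C. CellTiter-Glo 10 min RT, luminescence. Normalized to DMSO and media-only wells.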
HT1080 IDH1KD tx: toxicity to HT-1080 IDH1 knockdown cells (counter line); HT-1080 IDH1 knockdown viability, ATP luminescence, 48 h; 2% of 360,000 active; Potency, µM (highest dose often 46.1 µM), for the others: top-dose activity, negative = toxicity, hits mostly cytotoxic; AID 686971;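 note: 0% = DMSO wells and -100% = cell-free medium wells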
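% activity derives from luminescence (CellTiter-Glo), normalised to DMSO and no-cell wells. HT-1080-IDH1KD cells, 750/well, had 48 h compound exposure at 37 °C.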
TDP1 cell noCPT: qHTS for Inhibitors of human tyrosyl-DNA phosphodiesterase 1 (TDP1): qHTS in cells in absence of CPT; AID 686978, 2013; Potency, µM (top dose mostly 46.2 µM), inactives show at the top dose activity change, negative = growth inhibition, most hits filed as inhibitors; DT40 Tdp1-/- hTDP1 cells, no CPT, ATP luminescence, 48 h; 15% of 420,000 active; note: nearly all actives have a fitted effect of over 55% in size
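Growth of hTDP1-complemented DT40 Tdp1-knockout cells is measured by ATP luminescence after at least 48 hr compound exposure at 37 °C, with DMSO substituting for the 20 nM CPT used in the parallel screen.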
DT40 TDP1 CPT: growth inhibition of DT40 Tdp1-/-;hTDP1 cells with camptothecin (screen for TDP1 inhibitors); chicken DT40 Tdp1-/-;hTDP1 cells + 20 nM CPT, ATP luminescence, 48 h; Potency, µM (highest dose often 46.2 µM), for the others: at the top dose activity change, negative = growth inhibition, actives largely listed as inhibitors; 12% of 420,000 active; AID 686979; note: nearly all actives have a fitted effect of over 55% in size
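Chicken DT40 Tdp1-/- cells stably complemented with human TDP1 were seeded at 400 cells/well in medium containing 20 nM camptothecin, exposed to pin-transferred compounds, and grown at 37 °C for at least 48 hr. Viability was read as ATP luminescence.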
KB-3-1 tox: kills parental KB-3-1 adenocarcinoma cells | KB-3-1 viability, CellTiter-Glo ATP luminescence, 72 h | Potency, µM (series often up to 46.1 µM), hits mostly cytotoxic | 1.4% of 400,000 active; note: nearly all actives have a fitted effect of over 60% in size
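KB-3-1 cells, DMEM (no phenol red) + 10% FBS; compound by pin transfer, 72 h, 37 °C. Readout: CellTiter-Glo luminescence after 10 min. Data normalized, curve-fitted.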
An asterisk follows results filed as active; i = inactive; ? = inconclusive; · = no result given; ! = not confirmed by another sample; [ ] = remark or other dose. Hits are enriched below; roughly 19% of the tested compounds scored in any of these assays. Calls come from the whole dose curve; as a rule, active = well fitted curve in the direction sought with a large enough effect; inconclusive = small, poorly fitted or top-dose-only effect, or another doubt; inactive = no such curve, though single readings can be large; an effect the other way counts as inactive or inconclusive. Unless noted, % is set by controls: 0 for no effect and ±100 for the full control effect; potency is the fitted concentration of half-maximal effect.

SMILES	KB-V1 MDR tox	HT1080-NT tox	HT1080 IDH1KD tx	TDP1 cell noCPT	DT40 TDP1 CPT	KB-3-1 tox
CCCC(C)c1nnc(NC(=O)CCS(=O)(=O)c2ccccc2)s1 (stereo not given)	i	-11.0%	-20.7%	4.11µM*	7.31µM*	i
Cc1ccc(NC(=O)C2C3CCCC2C3c2ccccc2)c(C)c1 (stereo not given)	i	10.8%	11.1%	23.1µM*	?	i
Cc1cc(C)cc(OCC(=O)Nc2ccc(Cl)cc2C(=O)c2ccccc2)c1	·	·	·	0.4%	-5.4%	·
CCCc1cc(-c2n[nH]c(C(=O)OCC)c2-c2cscn2)c(O)cc1O	i	0.7%	?	14.6µM*	?	i
CCCCP(=O)(O)c1ccccc1	i	-3.8%	-2.0%	0.2%	3.7%	i
S=C(S)N1CCCC1	i	-0.5%	2.6%	0.0531µM*	0.0596µM*	i
CC(Cc1ccccc1)NC(=O)Cc1ccc(N(C)C)cc1 (stereo not given)	i	17.1%	17.2%	5.2%	-6.8%	i
FC(F)(F)c1nc(N2CCN(c3ccccc3)CC2)nc2c1CCCCC2	i	-3.5%	-13.1%	18.4µM*	?	i
O[C@H]1[C@H]2[C@H](O)CCCN2C[C@H]1O	·	·	·	-15.9%	8.0%	·
COc1ccccc1-c1nc2c(c(SCc3cccc(Cl)c3)n1)Cc1c(CO)cnc(C)c1O2	i	·	·	18.4µM*	9.2µM*	i
COC(=O)C1=C(c2ccc(Cl)c(C(F)(F)F)c2)C[C@@H]2CC[C@H]1N2C(=O)NCCCOC(C)C	i	-6.4%	-2.4%	13µM*	25.9µM*	i
O=C(O)COc1cc(Cl)c(Cl)cc1Cl	·	·	·	-2.0%	-22.3%	·
CCOc1ccc2c3c1O[C@H]1[C@@H](O)C=C[C@H]4[C@@H](C2)N(C)CC[C@@]341	·	·	·	?	-21.9%	·
Cc1o[nH]c(=O)c1C[C@@H](N)C(=O)O	·	·	·	-0.8%	0.6%	·
CC(=O)Nc1ccc(C(=O)OCC(=O)Nc2ccc(Cl)cc2C(=O)c2ccccc2)cc1	i	-2.4%	-5.4%	?	-14.1%	i
Cc1ccc(NC(=S)NCC2CCCO2)cc1 (stereo not given)	i	-4.4%	-0.4%	?	-3.2%	i
Cc1ccc(-c2cc(-c3ccccc3)cc(-c3ccccc3)[n+]2-c2ccccc2C(=O)O)cc1	i	-25.8%	-13.4%	9.2µM*	9.2µM*	?
CC(C)=CCCC1(C)C=Cc2c(O)c3c(c(CC=C(C)C)c2O1)OC12C(=CC4CC1C(C)(C)OC2(C/C=C(/C)C(=O)O)C4=O)C3=O (stereo not given)	·	·	·	1.03µM*	0.92µM*	·
CCOC(=O)c1ccc(N=C(c2ccccc2)c2c(O)n(C)c(=O)n(C)c2=O)cc1	?	?	?	7.31µM*	2.91µM*	i
CCCCC/C(=N\O)c1c[nH]c2ccccc12	i	-13.7%	-17.3%	-10.6%	-7.8%	i
COc1ccc2c3c([nH]c2c1)C(C)=NCC3	i	24.7%	10.4%	18.4µM*!	?	i
O=C(OCC(=O)c1ccc([N+](=O)[O-])cc1)/C(=C\c1ccc(Cl)cc1)NC(=O)c1ccccc1	i	0.0%	-20.1%	?	?	i
Clc1ccc(-c2csc3ncnc(Sc4nnnn4C4CC4)c23)cc1	?	·	·	3.16µM*	5.01µM*	?
Oc1ccc(Cl)cc1Cc1ccccc1	i	-4.0%	-7.5%	21.7µM*	30.6µM*	i
O=C1NC(=S)NC(=O)C1=Cc1cccn1-c1ccc(O)cc1	i	?	23.1µM*	5.17µM*	3.66µM*	?
SMILES	KB-V1 MDR tox	HT1080-NT tox	HT1080 IDH1KD tx	TDP1 cell noCPT	DT40 TDP1 CPT	KB-3-1 tox
Cc1ccc(CCNC(=O)C2CCCN(Cc3nc(-c4cccc(Cl)c4)oc3C)C2)cc1 (stereo not given)	·	·	·	14.6µM*	11.6µM*	·
CCCCCCC(=O)N/N=C/c1c(O)n(CCc2ccccc2)c(=O)[nH]c1=O	i	-9.8%	?	18.4µM*	?	?
Cn1cc(C(=O)NCc2ccccc2)c2ccccc21	i	-0.8%	-7.4%	-6.6%	?	i
COc1ccccc1NC(=O)Cn1c(=O)n(-c2cccc(Cl)c2)c(=O)c2sc3ccccc3c21	i	·	·	6.51µM*	13µM*	i
COC(=O)C1=C(c2ccc(OC(F)(F)F)cc2)C[C@@H]2CC[C@H]1N2C(=O)NCc1cccc2ccccc12	i	-14.2%	?	?	?	?
CC(=O)c1ccc(Oc2ccc(C(=O)c3ccc(C)c(C)c3)cc2[N+](=O)[O-])cc1	?	9.2%	4.3%	2.31µM*	8.2µM*	?
Cc1cc(C)c(C)c(/C=C(/C#N)C(N)=S)c1C	i	?	?	-5.2%	2.8%	i

Source: PubChem
